Measurements taken from the supplement of paper PMC11732987, “Enantioselective OTUD7B fragment discovery through chemoproteomics screening and high-throughput optimisation” (Communications Chemistry, 2025).

What was measured:
Assay in all cases: log2 ratio of Biotin-Ahx-Ub-VS probe labelling (fragment/DMSO); higher = less target engagement (more negative = stronger competition), active = hit call of the paper (q ≤ 0.05, log2 ratio ≤ -1)
Settings in all cases: compound concentration: 200 uM; treatment time: 3 h
[1] = target: T1, USP42 (UniProt Q9H9J4)
T1 sequence (whole entry): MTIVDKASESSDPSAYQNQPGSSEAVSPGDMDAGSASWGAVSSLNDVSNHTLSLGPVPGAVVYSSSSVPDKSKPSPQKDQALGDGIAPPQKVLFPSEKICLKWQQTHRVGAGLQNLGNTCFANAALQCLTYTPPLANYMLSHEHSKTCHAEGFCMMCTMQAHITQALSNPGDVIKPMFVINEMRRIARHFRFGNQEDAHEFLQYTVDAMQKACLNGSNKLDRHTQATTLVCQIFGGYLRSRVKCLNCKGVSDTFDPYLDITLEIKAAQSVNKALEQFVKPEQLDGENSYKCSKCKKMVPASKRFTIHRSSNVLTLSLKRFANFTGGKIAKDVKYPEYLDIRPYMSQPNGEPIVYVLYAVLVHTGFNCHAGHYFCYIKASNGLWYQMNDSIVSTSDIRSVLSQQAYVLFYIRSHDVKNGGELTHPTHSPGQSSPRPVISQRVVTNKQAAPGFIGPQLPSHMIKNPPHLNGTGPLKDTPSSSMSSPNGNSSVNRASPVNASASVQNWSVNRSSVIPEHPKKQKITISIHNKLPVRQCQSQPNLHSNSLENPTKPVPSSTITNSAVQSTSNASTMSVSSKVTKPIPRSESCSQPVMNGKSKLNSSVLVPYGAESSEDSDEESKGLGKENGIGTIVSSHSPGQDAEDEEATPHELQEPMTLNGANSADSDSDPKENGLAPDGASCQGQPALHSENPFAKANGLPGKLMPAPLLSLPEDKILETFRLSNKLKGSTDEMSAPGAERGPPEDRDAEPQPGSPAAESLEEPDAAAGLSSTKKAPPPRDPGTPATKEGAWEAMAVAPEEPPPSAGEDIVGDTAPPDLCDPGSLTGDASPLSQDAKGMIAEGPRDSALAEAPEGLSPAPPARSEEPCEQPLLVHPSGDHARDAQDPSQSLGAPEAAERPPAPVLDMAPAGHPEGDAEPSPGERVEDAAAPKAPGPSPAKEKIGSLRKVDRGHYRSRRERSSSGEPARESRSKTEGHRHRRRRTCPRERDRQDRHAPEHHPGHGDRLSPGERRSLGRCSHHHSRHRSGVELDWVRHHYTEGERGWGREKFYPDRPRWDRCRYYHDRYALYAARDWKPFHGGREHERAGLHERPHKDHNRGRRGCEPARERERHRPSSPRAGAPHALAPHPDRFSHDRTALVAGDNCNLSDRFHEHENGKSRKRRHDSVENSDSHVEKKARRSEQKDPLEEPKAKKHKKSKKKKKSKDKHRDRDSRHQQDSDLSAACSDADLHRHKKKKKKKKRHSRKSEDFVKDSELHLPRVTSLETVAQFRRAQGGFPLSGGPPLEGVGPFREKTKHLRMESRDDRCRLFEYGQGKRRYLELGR
Method in brief: (§1)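 HEK293T lysate in Tris/CHAPS/IGEPAL buffer with protease inhibitors (495 µg per sample) was given fragment at 200 µM or vehicle for 3 h, in triplicate. It then received Biotin-Ahx-Ub-VS at 0.5 µM final for 1 h. Labelled DUBs were NeutrAvidin-enriched, digested with LysC and trypsin, and run by diaPASEF LC-MS/MS. Values are average log2 fragment/vehicle ratios by unpaired t-test on global-median-normalised Spectronaut quantities of proteins with ≥2 unique peptides.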

[2] = target: USP46 (UniProt P62068)
Chain of USP46 (P62068 whole entry): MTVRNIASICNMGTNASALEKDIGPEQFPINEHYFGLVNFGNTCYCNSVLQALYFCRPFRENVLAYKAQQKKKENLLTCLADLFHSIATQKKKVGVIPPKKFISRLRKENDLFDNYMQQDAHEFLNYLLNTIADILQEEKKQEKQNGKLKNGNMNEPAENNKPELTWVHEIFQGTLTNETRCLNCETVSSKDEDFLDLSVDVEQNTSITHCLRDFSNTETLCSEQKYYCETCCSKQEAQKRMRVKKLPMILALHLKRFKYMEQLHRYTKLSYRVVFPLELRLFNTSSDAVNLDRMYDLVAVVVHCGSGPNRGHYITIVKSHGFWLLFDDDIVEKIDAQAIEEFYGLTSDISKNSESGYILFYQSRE
Method in brief: as §1

[3] = target: T2, USP47 (UniProt Q96K76)
T2 sequence (whole entry): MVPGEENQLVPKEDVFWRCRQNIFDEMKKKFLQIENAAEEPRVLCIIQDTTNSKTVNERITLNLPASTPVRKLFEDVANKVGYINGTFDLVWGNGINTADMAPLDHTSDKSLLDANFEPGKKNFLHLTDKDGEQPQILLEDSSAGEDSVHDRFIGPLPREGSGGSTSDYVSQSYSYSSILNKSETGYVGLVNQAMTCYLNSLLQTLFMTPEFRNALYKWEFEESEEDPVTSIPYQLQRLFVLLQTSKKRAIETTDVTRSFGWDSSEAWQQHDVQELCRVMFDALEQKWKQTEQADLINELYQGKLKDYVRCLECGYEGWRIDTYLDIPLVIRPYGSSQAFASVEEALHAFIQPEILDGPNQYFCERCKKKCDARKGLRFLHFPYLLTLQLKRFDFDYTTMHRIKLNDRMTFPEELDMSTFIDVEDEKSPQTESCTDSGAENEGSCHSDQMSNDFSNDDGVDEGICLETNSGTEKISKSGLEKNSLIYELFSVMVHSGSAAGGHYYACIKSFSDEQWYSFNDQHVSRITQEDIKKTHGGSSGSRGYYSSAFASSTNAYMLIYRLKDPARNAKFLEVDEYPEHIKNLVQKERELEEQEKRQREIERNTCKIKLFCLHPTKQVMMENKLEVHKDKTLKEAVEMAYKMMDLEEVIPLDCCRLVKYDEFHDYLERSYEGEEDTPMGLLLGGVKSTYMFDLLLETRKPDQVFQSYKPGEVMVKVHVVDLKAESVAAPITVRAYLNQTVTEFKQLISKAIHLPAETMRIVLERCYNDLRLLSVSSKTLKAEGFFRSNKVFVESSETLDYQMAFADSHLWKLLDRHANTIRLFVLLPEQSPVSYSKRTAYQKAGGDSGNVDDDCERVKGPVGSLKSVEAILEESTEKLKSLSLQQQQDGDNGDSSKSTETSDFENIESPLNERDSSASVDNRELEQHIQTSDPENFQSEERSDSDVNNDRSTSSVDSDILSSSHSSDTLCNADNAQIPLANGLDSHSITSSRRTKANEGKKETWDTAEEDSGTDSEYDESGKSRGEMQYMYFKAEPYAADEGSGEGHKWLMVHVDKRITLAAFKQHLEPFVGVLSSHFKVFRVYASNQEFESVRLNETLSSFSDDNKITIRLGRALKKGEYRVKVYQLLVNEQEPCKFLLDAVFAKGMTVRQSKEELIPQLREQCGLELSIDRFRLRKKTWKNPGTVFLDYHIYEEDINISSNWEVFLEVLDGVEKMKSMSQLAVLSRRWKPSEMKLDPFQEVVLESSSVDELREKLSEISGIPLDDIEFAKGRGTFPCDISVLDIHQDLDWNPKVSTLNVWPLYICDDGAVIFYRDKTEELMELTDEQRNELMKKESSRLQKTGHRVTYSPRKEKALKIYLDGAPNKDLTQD
Method in brief: as §1

[4] = target: T3, USP48 (UniProt Q86UV5)
T3 sequence (whole entry): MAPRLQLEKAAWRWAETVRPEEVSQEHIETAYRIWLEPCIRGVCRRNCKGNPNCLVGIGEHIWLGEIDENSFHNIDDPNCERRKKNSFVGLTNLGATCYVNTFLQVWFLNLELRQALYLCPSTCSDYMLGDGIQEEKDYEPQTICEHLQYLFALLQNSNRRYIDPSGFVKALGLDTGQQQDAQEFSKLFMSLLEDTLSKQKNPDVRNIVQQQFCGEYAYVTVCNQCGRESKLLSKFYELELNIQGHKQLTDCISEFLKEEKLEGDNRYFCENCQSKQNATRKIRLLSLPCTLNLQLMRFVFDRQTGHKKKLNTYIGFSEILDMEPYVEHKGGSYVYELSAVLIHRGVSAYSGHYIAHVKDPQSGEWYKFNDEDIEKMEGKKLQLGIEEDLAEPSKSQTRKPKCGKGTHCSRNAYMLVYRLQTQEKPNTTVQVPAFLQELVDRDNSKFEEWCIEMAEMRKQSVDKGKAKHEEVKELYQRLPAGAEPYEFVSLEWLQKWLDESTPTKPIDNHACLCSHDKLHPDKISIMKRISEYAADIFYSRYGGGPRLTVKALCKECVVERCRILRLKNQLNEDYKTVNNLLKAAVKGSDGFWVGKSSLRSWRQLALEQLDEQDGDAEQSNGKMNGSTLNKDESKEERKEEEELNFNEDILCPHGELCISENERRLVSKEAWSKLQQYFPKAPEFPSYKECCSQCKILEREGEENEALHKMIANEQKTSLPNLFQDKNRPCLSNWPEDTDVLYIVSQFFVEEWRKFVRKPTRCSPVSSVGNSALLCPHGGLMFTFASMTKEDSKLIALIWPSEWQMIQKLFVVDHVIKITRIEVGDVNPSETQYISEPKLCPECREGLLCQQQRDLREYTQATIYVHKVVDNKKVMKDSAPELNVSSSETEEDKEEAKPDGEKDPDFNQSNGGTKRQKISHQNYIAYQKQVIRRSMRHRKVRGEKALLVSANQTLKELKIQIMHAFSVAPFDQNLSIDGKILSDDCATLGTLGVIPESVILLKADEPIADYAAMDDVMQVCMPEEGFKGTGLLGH
Method in brief: as §1

[5] = target: T4, USP5 (UniProt P45974)
T4 sequence (whole entry): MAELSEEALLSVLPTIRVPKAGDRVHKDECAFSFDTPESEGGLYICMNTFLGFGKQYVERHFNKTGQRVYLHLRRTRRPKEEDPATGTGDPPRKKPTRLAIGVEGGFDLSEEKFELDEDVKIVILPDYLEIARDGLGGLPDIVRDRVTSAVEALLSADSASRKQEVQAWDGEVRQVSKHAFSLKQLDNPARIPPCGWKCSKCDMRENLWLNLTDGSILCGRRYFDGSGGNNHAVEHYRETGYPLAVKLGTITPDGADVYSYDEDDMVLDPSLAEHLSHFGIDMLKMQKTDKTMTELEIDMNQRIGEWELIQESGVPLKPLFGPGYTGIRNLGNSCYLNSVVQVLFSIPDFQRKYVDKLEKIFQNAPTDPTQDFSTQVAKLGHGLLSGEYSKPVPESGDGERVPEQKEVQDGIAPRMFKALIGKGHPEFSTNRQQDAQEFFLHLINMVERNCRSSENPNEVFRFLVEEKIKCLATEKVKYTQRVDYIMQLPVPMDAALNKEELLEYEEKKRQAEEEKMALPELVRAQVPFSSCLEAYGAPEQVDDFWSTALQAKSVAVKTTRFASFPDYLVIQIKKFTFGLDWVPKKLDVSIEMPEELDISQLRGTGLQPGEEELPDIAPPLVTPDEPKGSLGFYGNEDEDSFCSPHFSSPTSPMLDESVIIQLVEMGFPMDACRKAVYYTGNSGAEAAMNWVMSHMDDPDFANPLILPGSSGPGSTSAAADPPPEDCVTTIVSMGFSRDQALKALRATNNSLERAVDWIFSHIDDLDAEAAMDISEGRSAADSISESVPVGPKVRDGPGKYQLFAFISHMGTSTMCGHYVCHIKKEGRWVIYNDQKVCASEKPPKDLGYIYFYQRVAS
Method in brief: as §1

[6] = target: USP54 (UniProt Q70EL1)
Chain of USP54 (Q70EL1 whole entry): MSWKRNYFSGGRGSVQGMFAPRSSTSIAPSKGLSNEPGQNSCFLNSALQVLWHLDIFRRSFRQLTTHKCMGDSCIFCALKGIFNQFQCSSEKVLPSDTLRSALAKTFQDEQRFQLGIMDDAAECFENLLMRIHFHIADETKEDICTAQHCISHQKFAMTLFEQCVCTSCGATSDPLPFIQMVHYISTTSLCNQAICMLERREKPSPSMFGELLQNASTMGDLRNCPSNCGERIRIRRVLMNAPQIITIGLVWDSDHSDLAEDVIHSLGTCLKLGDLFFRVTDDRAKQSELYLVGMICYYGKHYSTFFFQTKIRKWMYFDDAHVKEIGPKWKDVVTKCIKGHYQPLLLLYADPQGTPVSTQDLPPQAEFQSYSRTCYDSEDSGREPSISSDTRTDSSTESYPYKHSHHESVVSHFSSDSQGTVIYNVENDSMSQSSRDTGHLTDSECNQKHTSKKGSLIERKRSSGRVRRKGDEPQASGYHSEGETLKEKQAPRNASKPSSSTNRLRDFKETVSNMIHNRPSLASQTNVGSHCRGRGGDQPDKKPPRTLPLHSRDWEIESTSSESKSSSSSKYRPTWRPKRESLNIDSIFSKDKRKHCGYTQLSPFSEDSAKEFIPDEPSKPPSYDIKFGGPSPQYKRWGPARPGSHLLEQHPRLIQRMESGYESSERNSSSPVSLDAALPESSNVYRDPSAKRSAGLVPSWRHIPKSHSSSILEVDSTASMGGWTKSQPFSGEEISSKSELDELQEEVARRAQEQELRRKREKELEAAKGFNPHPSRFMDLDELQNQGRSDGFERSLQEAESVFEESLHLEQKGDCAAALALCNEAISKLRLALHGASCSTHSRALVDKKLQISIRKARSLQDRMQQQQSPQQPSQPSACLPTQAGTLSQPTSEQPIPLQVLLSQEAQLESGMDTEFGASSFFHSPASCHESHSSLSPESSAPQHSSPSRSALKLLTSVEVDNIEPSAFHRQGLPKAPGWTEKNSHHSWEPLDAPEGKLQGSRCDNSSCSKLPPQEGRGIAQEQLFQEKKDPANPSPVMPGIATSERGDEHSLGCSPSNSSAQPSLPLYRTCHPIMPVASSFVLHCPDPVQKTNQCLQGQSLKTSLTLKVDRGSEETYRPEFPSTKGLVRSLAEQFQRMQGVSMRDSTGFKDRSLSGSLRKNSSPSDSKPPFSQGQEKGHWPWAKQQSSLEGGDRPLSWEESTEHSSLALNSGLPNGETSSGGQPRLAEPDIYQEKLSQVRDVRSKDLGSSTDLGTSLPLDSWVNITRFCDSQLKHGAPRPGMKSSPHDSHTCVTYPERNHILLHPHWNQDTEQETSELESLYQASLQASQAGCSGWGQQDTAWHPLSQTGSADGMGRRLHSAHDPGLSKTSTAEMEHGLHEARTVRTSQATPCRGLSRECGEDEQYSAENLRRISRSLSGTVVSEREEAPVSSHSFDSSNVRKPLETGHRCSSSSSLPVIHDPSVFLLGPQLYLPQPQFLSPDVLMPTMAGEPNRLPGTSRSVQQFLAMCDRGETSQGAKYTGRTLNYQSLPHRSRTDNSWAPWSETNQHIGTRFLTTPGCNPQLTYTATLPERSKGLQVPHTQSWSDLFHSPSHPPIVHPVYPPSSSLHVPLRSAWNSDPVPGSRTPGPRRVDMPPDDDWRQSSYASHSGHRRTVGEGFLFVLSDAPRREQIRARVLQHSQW
Method in brief: as §1

[7] = target: USP7 (UniProt Q93009)
Chain of USP7 (Q93009 whole entry, looked up): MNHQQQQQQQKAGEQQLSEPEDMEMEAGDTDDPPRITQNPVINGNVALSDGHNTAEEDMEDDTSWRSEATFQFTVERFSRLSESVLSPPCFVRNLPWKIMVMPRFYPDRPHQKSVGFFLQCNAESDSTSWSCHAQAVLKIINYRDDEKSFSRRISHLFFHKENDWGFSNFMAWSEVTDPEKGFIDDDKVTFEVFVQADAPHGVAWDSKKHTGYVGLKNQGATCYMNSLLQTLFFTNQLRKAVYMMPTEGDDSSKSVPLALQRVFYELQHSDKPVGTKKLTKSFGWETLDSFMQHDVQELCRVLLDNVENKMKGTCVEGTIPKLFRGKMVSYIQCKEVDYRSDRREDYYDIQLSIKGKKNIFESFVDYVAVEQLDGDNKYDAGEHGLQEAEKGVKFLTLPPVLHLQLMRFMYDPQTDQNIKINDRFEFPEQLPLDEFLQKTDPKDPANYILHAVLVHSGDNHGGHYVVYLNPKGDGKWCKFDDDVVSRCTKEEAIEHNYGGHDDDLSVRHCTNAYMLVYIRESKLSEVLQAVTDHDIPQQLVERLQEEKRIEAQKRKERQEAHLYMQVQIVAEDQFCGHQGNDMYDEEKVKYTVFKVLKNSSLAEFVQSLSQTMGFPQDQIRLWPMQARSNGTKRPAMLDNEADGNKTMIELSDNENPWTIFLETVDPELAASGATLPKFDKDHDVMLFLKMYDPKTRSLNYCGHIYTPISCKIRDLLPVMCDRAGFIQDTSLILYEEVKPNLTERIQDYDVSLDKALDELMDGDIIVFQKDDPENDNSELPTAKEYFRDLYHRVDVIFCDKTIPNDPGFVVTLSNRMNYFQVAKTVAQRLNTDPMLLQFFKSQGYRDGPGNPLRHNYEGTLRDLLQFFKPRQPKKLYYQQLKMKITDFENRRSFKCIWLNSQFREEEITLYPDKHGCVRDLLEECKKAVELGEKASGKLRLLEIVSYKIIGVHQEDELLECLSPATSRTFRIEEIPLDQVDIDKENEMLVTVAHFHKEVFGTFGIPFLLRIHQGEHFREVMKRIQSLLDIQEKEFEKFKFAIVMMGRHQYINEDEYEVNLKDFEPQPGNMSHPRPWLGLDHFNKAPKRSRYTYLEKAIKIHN
Method in brief: as §1

[8] = target: T5, USP8 (UniProt P40818)
T5 sequence (whole entry): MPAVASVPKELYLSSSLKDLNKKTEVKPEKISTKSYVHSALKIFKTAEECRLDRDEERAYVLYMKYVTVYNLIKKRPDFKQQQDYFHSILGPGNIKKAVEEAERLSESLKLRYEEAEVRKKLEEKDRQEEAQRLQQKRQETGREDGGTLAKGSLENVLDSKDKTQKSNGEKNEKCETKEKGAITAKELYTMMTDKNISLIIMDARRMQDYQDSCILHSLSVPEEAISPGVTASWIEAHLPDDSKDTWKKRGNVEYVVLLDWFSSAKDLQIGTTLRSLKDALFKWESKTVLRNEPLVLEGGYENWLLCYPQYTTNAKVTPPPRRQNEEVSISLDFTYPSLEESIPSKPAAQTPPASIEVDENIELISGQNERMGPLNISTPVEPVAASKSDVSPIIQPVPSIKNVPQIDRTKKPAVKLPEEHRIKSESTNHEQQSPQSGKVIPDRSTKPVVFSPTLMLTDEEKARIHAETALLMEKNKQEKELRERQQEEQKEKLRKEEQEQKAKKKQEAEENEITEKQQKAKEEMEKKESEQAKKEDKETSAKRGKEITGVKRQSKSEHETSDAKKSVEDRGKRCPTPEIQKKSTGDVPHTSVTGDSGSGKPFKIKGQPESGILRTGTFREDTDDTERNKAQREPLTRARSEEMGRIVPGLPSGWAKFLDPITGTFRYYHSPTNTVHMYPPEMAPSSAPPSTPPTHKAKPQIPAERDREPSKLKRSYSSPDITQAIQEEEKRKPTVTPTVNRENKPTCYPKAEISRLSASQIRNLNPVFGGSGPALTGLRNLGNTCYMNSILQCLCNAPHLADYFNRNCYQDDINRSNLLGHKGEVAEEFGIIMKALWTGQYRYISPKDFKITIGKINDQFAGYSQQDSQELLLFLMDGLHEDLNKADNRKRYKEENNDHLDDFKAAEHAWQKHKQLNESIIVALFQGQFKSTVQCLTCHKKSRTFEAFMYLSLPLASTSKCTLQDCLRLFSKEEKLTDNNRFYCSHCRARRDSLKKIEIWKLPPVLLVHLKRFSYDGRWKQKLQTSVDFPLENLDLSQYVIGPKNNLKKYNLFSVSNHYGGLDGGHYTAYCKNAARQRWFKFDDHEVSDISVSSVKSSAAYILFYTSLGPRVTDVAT
Method in brief: as §1

Measured: log2 ratio of Biotin-Ahx-Ub-VS probe labelling

CCC1c2ccsc2CCN1C(=O)CCl (stereo not drawn)
inactive: [1] 0.624 | [2] -0.333 | [3] -0.618 | [4] -0.725 | [5] -0.159 | [6] -0.451 | [8] -0.157
active: [7] -1.23
